# According to PubChem BioAssay (EPA / NIEHS):
# Inconclusive results are not listed. Some structures have more than one record in an assay (separate samples or runs), and their calls can disagree. The source made the active and inactive calls. Rule for the calls: active = hit-call score of the fitted dose curve at least 0.9, where 1 is the maximum; inconclusive = response in the unintended direction; inactive = score below 0.9.
# Test: TOX21_p53_BLA_p2_viability: Viability Assessment in the Tox21 HCT-116 p53 Agonism Beta-lactamase Assay, Phase 2 (AID 2283591);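 note: compound exposure lasted 16 h at 37 °C; actives lower the ATP signal meaning cytotoxicity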
# Excerpt: TOX21_p53_BLA_p2 is a cell-based, single-readout assay that uses HCT116, a human intestinal cell line, […] in a 1536-well plate.TOX21_p53_BLA_p2_viability is an assay readout measuring cellular ATP content and detected with CellTiter-Glo Luciferase-coupled ATP quantitation.TOX21_p53_BLA_p2_viability used a type of viability reporter where loss-of-signal activity can be used to understand changes in the cell viability. Furthermore, this assay endpoint can be referred to as a secondary readout, because this assay has produced multiple assay endpoints where this one serves a viability function. To generalize the intended target to other relatable targets, this assay endpoint is annotated to the cell cycle intended target family, where the subfamily is cytotoxicity.
# Thawing Method: Place 14 mL of pre-warmed thaw medium into a 15 mL of conical tub. Remove the vial of cells to be thawed from liquid nitrogen and thaw rapidly by placing at 37C in a water bath with gentle agitation for 1-2 minutes. Decontaminate the vial by wiping with 70% ethanol before opening in a biological safety cabinet. Transfer the vial contents drop-wise into 14 mL of thaw medium in a sterile 15-mL conical tub. Centrifuge cells at 900 rpm for 4 minutes and resuspend in thaw medium. Transfer contents to the T75 tissue culture flask containing Thaw Medium and place flask in a humidified 37C/5% CO2 incubator. Switch to growth medium at first passage.Propagation Method: Aspirate medium, rinse once in DPBS, add 0.25% Trypsin/EDTA and swirl to coat the cell evenly. Add an equal volume of Growth Medium to inactivate Trypsin after 2-3 minutes incubation at 37C. Centrifuge cells at 900 rpm for 4 minutes and resuspend in growth medium. Cell should be passage or fed at least twice a week.Assay Protocol: Harvest cells from culture in growth medium and resuspend in assay medium. 2.2 Dispense 4000 cells/5 uL/well into 1536-well black/clear bottom plates using a Multidrop dispenser. After the cells were incubated at 37C for 5 hours, 23 nL of compounds dissolved in DMSO were transferred to the assay plate by a PinTool resulting in a 217-fold dilution. Incubate the plates for 16 hours at 37C, 5% CO2. Add 1 uL of 6X LiveBLAzer FRET B/G (CCF4-AM) Substrate Mixture to each well using a BioRAPTR dispenser and incubate the plates at room temperature for 2 hours. Measure fluorescence intensity at 460 and 530 nm emission and 405 nm excitation by an Envision detector. Data is expressed as the ratio of 460nm/530nm emissions. Add 4 uL of Cell-titer Glo to each well using BioRAPTR and incubate the plates at room temperature for […]. For cell viability readout that measures cytotoxicity, 4 ul/well of CellTiter-Glo reagent was added into the assay plates using a Flying Reagent Dispenser. After 30 min incubation at room temperature, the luminescence intensity in the plates was measured using a ViewLux plate reader.
Compound,outcome,AC50
CC(C)=CCC/C(C)=C\CO,inactive,
C1=CCCC=CCCC=CCC1,inactive,
CCOc1cccc(-n2cc(C(=O)N3CCN(c4cc(C(=O)O)c5ccccc5c4)CC3)nc2-c2ccc(C)cc2)c1,,10.6 µM (active)
CC[C@H](C)C(=O)O[C@H]1C[C@@H](C)C=C2C=C[C@H](C)[C@H](CC[C@@H]3C[C@@H](O)CC(=O)O3)[C@H]21,inactive,44.6 µM (active)
CCN(C(=O)c1cc(C)cc(OC[C@H](C)Nc2ccncc2)c1)C(C)C,inactive,
O=C(NS(=O)(=O)/C=C/c1ccccc1)c1ccc(F)cc1Cl,inactive,
CCC(C)(C)C(=O)O[C@H]1C[C@@H](C)C=C2C=C[C@H](C)[C@H](CC[C@@H]3C[C@@H](O)CC(=O)O3)[C@H]21,inactive,
Nc1ccc(Nc2ccccc2)cc1,inactive,
C1N2CN3CN1CN(C2)C3,inactive,
CC(=O)OCCC(C)C,inactive,
O=P(OC(CCl)CCl)(OC(CCl)CCl)OC(CCl)CCl,inactive,
CC(=O)OC[C@H]1O[C@@](COC(C)=O)(O[C@H]2O[C@H](COC(C)=O)[C@@H](OC(C)=O)[C@H](OC(C)=O)[C@H]2OC(C)=O)[C@@H](OC(C)=O)[C@@H]1OC(C)=O,inactive,
O=c1n(CC2CO2)c(=O)n(CC2CO2)c(=O)n1CC1CO1 (stereo not given),inactive,
CCOCCOCCOCCO,inactive,
C=CC(=C)CCC=C(C)C,inactive,
Cc1[nH]cnc1C[C@H]1CCc2c(C)c3ccccc3n2C1=O,inactive,
CCc1cc(SCc2sc(-c3ccc(C(F)(F)F)cc3)nc2CN2CCN(c3ccc(OC)cc3)CC2)ccc1OCC(=O)O,,7.48 µM (active)
CCCCCCCCO,inactive,
COC(=O)c1c(Cl)c(Cl)c(C(=O)OC)c(Cl)c1Cl,inactive,
CCCN(C1CCN(C(=O)C2CCNCC2)CC1)[C@@H]1CCc2ccc(OC)cc2C1,inactive,

Compound,outcome,AC50
CCCCCCCCCCCCCCCO,inactive,
CC[C@H]1CC[C@H](NCc2cc3c(cc2OC)[C@H]2C[C@H]2C(=O)N3C)[C@H](c2ccccc2)N1,inactive,
Cc1ccc(N)cc1O,inactive,
NC(=O)NO,inactive,
CC(C)CC(C)(O)C#CC(C)(O)CC(C)C (stereo not given),inactive,
CC/C(=C\C(=N/O)C(N)=O)C(C)[N+](=O)[O-] (stereo not given),inactive,
CCNc1ccccc1,inactive,
CC(C)=CCC/C(C)=C/CO,inactive,
CC(C)c1cccc(C(C)C)c1N1C(=O)c2ccc(O)cc2C1=O,,66.7 µM (active)
COc1ccc(/C=C/S(=O)(=O)NC(=O)c2ccc(C)cc2Cl)cc1,inactive,
O=C1CCC(N2C(=O)c3ccccc3C2=O)C(=O)N1 (stereo not given),inactive,
CCOC(=O)COc1ccc2c(c1)CC(NCC(O)c1cccc(Cl)c1)CC2 (stereo not given),,67.3 µM (active)
CC(C)CCCCCCCOC(=O)CCCCC(=O)OCCCCCCCC(C)C,inactive,
Cn1c(=O)cc(Oc2ccc(F)cc2F)c2cnc(NCC(C)(C)O)nc21,inactive,
CC(C)=CCCC(C)CCO (stereo not given),inactive,
Fc1ccccc1[C@@H](F)COC1CCC(Nc2ncnc3[nH]ncc23)CC1 (stereo not given in full),inactive,
O=C1CCCCCN1,inactive,
O=C(CCCCCCCCc1cccnc1)N1CCC(C=C(c2ccccc2)c2ccccc2)CC1,,10 µM (active)
CN(C)c1ccc(Cc2ccc(N(C)C)cc2)cc1,inactive,
